Compounds with a hit are over-represented: about 8.8% of the library has one in this group of screens.
ALDH1A1 block – qHTS Assay for Inhibitors of Aldehyde Dehydrogenase 1 (ALDH1A1); AID 1030, 2008; Purified ALDH1A1, NADH fluorescence, propionaldehyde substrate; Potency, µM (doses to about 75.3 µM), for inactives: at the top dose activity, negative = inhibition, actives largely listed as inhibitors; hit rate 7.3% among 220,000; Aldehyde dehydrogenase 1A1 (Homo sapiens), P00352;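 further: plate controls were no enzyme wells and a reference inhibitor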
Target sequence (P00352 whole entry, looked up): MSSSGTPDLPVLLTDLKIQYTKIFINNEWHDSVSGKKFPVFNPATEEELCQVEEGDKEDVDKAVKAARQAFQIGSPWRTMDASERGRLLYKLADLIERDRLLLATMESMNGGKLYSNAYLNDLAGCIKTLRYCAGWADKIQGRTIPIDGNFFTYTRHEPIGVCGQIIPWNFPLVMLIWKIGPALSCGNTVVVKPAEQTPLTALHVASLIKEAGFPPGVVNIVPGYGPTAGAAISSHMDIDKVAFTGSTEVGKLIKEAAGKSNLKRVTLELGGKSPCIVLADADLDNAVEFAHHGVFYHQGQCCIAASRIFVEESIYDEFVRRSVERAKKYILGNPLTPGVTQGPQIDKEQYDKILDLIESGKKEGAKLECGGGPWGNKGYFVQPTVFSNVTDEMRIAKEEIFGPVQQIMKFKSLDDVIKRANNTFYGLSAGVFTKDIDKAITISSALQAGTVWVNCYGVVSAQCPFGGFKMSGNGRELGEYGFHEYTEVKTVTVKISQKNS
HTT cytoprotect – qHTS Multiplex Assay to Identify Dual Action Probes in a Cell Model of Huntington: Cytoprotection (ATP). PC12 HTT-Q103 induced, cytoprotection, ATP luminescence, 40 h. Potency, µM (doses to about 56.4 µM), for inactives: cytoprotection (ATP increase), most hits filed as activators. hit rate 0.14% among 230,000. AID 1471, 2008; active means well fitted curve in the direction sought with a large enough effect; inconclusive means small, poorly fitted or top-dose-only effect, or another doubt; inactive means no such curve, though single readings can be large; an effect the other way counts as inactive or inconclusive; further: % of control where 0% means no effect; nearly all actives have a fitted effect of over 45% in size
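Compounds were screened for protection of PC12 cells against cell death after tebufenozide induction (100 nM final) of mutant Huntingtin exon 1 (Q103) fused to GFP.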
HPGD inh – qHTS Assay for Inhibitors of HPGD (15-Hydroxyprostaglandin Dehydrogenase); 15-hydroxyprostaglandin dehydrogenase [NAD(+)] (Homo sapiens), P15428; hit rate 4.3% among 150,000; Potency, µM, inactives show at the top dose activity change, negative = inhibition, most hits filed as inhibitors; purified HPGD, NADH fluorescence kinetic, PGE2 substrate; AID 894, 2007; further: on the % scale 0 is the no-effect control and ±100 the full control effect
Target sequence (P15428 whole entry, looked up): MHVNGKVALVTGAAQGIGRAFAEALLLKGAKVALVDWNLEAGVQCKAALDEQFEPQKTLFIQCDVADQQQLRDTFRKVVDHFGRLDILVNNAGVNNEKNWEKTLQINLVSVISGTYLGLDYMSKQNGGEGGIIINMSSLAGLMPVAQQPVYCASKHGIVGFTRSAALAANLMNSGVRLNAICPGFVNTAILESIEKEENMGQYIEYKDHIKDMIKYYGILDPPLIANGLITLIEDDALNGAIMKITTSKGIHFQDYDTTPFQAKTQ
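20 nM HPGD preincubated 15 min at room temperature with compound in 50 mM Tris-HCl pH 8, 0.01% Tween 20. Started with 1 mM NAD+ and 30 uM prostaglandin E2; NADH fluorescence (360/450 nm) read 5 times over 30-s intervals, last minus first.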
HttQ103 aggreg – qHTS Multiplex Assay to Identify Dual Action Probes in a Cell Model of Huntington: Aggregate Formation (GFP); hit rate 1.1% among 220,000; Potency, µM (highest dose often 46.1 µM), for inactives: at the top dose activity change, negative = inhibition, most hits filed as inhibitors; PC12 HttQ103-GFP aggregates, Acumen cytometry, 40 h; active means well fitted curve in the direction sought with a large enough effect; inconclusive means small, poorly fitted or top-dose-only effect, or another doubt; inactive means no such curve, though single readings can be large; an effect the other way counts as inactive or inconclusive; further: on the % scale 0 is the no-effect control and ±100 the full control effect; nearly all actives have a fitted effect of over 60% in size
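Inducible Q103 Huntingtin exon 1–GFP PC12 line, 1500 cells/well in phenol red free DMEM with 5% equine and 5% calf serum. Tebufenozide 100 nM induced expression; compounds titrated; aggregates quantified by cytometry.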
LMNA splice mod – qHTS Assay for Modulators of Lamin A Splicing; HeLa LMNA splicing GFP/RFP minigene ratio, 48 h; Potency, µM (top dose mostly 46.1 µM), for inactives: top-dose ratio change, negative = inhibition, most hits filed as inhibitors; hit rate 0.01% among 200,000; AID 1487, 2009; active means well fitted inhibition curve with a large enough effect in the signal ratio, with a control signal flat, not every such curve was filed as active; inconclusive means small, poorly fitted or top-dose-only effect, or effect the other way, or a change in a side signal; the % refers to the signal ratio; further: on the % scale 0 is the no-effect control and ±100 the full control effect
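Read-out is the ratio of GFP to DsRed2 object intensity, acquired by 488 nm laser-scanning cytometry on HeLa lamin A-EGFP minigene reporter cells. Compound incubation 48 hrs at 37 °C in Opti-MEM with 2% FBS; DMSO 0.5% final.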
Numbers without * were called inactive; ? = inconclusive; / = not tested or not shown; ! = not active in a repeat; [ ] = another dose, or the depositor's remark. Unless noted, the call rests on the fitted dose curve; in most records, active means well fitted inhibition curve with a large enough effect (not every such curve was filed as active); inconclusive means small, poorly fitted or top-dose-only effect, or another doubt; inactive means no such curve, though single readings can be large or run the other way. Potency means the concentration at half of the fitted maximal effect.

SMILES	ALDH1A1 block	HTT cytoprotect	HPGD inh	HttQ103 aggreg	LMNA splice mod
COc1ccc(-c2nc3c(c4c2C[C@H](c2ccccc2)OC4)CN(C(=O)N[C@@H](C)c2ccccc2)CC3)c(C)c1	3.5µM*	9%[10 µM]	-13%	/	-3%[9.22 µM]
CCCCCCCCCCCCC/C=C/[C@@H](O)[C@H](CO)NC(=O)CCCCCCCCCCCCCCC	7%	?	-11%	/	/
Cc1ccc(C(=O)c2cnc3ccccc3c2-c2ccccc2)cc1	13µM*	-30%	-15%	?	-5%
O=C(NCCc1ccccc1)c1cccc(Br)n1	-4%	-19%	-28%	/	/
Cn1c(-c2ccccc2)cnc1SCc1nc2ccccc2c(=O)[nH]1	32µM*	-28%[10 µM]	-21%	-9%	-3%
C[C@H]1Cc2c(-c3ccccc3)nc3c(c2CO1)CN(C(=O)c1cc(I)ccc1F)CC3	18%[13.5 µM]	-20%[10 µM]	-1%	/	11%[9.22 µM]
COc1c(O)c(O)cc2c1oc1c3ccccc3oc(=O)c21	?	-13%	13µM*	/	/
CC(Oc1ccc(-c2nccc(-c3ccccn3)n2)cc1)C(=O)NN (stereo not given)	18µM*	-23%	-5%	-3%	1%
CC1CCCN(C(C(=O)NC2CCCCC2)c2cc3c(cc2[N+](=O)[O-])OCO3)C1 (stereo not given)	3%	-10%[10 µM]	32µM*	9%	-4%
[N-]=[N+]=CC(=O)C(Cc1ccccc1)N1C(=O)c2ccccc2C1=O (stereo not given)	2.8µM*	-7%[0.074 µM]	-13%	11%[9.22 µM]	2%
O=C1CCc2cc(OCCCCc3nnnn3C3CCCCC3)ccc2N1	25µM*!	-7%	-28%	17%	?
C=C1C(=O)O[C@@H]2[C@H]3O[C@]3(C)CC/C=C(\C)CC[C@@H]12	13µM*	-166%	/	/	/
CC(C)OC(=O)c1cccc(-c2ccc(C=O)o2)c1	6.3µM*	/	-24%	-5%	2%
Nc1nc(=S)c2[nH]cnc2[nH]1	?	-85%	35µM*	/	/
Cc1cc(C)cc(-n2cccc2/C=C2/C(=N)N3C(=NC2=O)SN=C3S(C)(=O)=O)c1	5µM*	-28%	/	8%	-13%[46 µM]
CCOc1ccc(Nc2ncnc3c2cnn3-c2ccccc2)cc1	-10%	6%[10 µM]	-9%	-7%	-9%
COC(=O)c1ccc(C(=O)OC)c(NC(=O)CN2CCN(c3ccccc3OC)CC2)c1	?	-20%[10 µM]	-20%	-16%	-10%
O=C1c2cccnc2C(Nc2cccc(F)c2)N1Cc1ccco1 (stereo not given)	-6%	27%[10 µM]	/	8%[9.22 µM]	?
CC(C)CC(=O)Nc1ccc2nc(SCC(=O)N3CCCC3)sc2c1	/	/	/	/	9%[46 µM]
COc1ccccc1CNc1ncncc1-c1ccccc1C(F)(F)F	18%	1%	/	/	0%
COc1cccc(N=CC2=C(O)CC(C)(C)CC2=O)c1	8.9µM*	/	-19%	?	11%
CCOC(=O)C1CCCN(CC(=O)Nc2cccc(C(C)=O)c2)C1 (stereo not given)	10µM*	-1%	/	-4%	?
C=C1C(=O)O[C@@H]2C3OC3(C)CC/C=C(\C)CC[C@@H]12 (stereo not given in full)	-15%	-12%[1.9 µM]	-1%	/	/
COc1ccccc1CNC(=O)COCc1cc(-c2cccs2)on1	/	/	/	/	-16%[46 µM]
NNC(=O)CN1CCCc2ccccc21	6.3µM*	-18%[10 µM]	/	3%	-10%[46 µM]
SMILES	ALDH1A1 block	HTT cytoprotect	HPGD inh	HttQ103 aggreg	LMNA splice mod
Cn1c(=O)c2c(nc(Oc3ccc(-c4ccccc4)cc3)n2C)n(C)c1=O	10%	-11%	-11%	2.8µM*	9%
S=c1[nH]nc(COc2ccccc2)n1/N=C/C(Cl)=C/c1ccccc1	32µM*	?	25µM*	?	?
O=c1c2cc(Cl)ccc2nc(-c2ccccc2)n1O	-1%	-1%[10 µM]	/	?	?
CC(C)c1ccc2c(c1)[C@H]1OCC[C@H]1[C@@H](c1cccs1)N2	6%	/	7.9µM*	-20%	?
O=C(/C=C/c1ccc(Cl)cc1Cl)N(Cc1ccccc1)C1CCS(=O)(=O)C1 (stereo not given)	2.2µM*	31%[10 µM]	-1%	26%	8%
NNc1nnc2c3cc(F)ccc3n(Cc3ccccc3)c2n1	/	-9%[10 µM]	/	-9%[9.22 µM]	/
COc1cc(CCN2C(=O)N[C@@H](c3ccccc3)C(C(C)=O)=C2C)cc(OC)c1OC	-1%	4%	-7%	/	/
Cc1ccc(C)c(C(=O)CSc2nnnn2C(C)C)c1	?	15%[10 µM]	-16%	6%	-11%
COc1ccccc1-c1noc(CCC(=O)Nc2ccccc2Cl)n1	28µM*	10%[10 µM]	25µM*	-5%	-15%
Cc1ccc(Cl)cc1NC(=O)c1sc(-n2nc(C)c(Cc3ccc4c(c3)OCO4)c2C)nc1C	/	/	/	/	26%[46 µM]
CCOc1cccc(-c2nnc3sc(C4CCCCC4)nn23)c1	25µM*	-7%	32µM*	?	?
O=C(Cc1cccs1)Nc1cc(SCCO)cc([N+](=O)[O-])c1	-6%	/	-12%	-29%	?
O=c1oc2ccccc2c(Cl)c1CN1CCCCC1	?	-13%[10 µM]	/	?	?
O=C(CSc1nc2scc(-c3ccccc3)c2c(=O)[nH]1)NC1CCCCC1	2%	-32%	/	4%	/
CCOC(=O)CC1COCCN1Cc1cn(C)nc1-c1ccccc1F (stereo not given)	10µM*	14%[10 µM]	/	-1%[9.22 µM]	/
COc1ccc(Nc2ncnc3c2cnn3C)c(OC)c1	/	/	/	/	-10%[46 µM]
O=C(Cn1c(-c2cccs2)cc2cc(Cl)ccc21)N1CCCCC1	/	/	/	/	-12%[46 µM]
CCOC(=O)CSc1nc2ccccc2c(=O)n1CCc1ccc(OC)c(OC)c1	/	/	/	/	-13%[46 µM]
COC(=O)c1ccc2c(=O)n(Cc3ccco3)c(SCC(=O)Nc3ccc(C)c(Cl)c3)nc2c1	?	6%[10 µM]	-2%	4%	15%
COc1cccc(/C=N/NC(=O)c2c(-c3ccccc3)noc2C)c1	5%	5%	-5%	6%	-7%
Cc1cccc2cc(-c3nc4c(C)cccn4c3NCc3ccco3)c(=O)[nH]c12	20µM*	20%[10 µM]	2%	-10%	-1%
CC(=O)C1=C(c2ccc(Cl)cc2)N(C(C)=O)n2c(nnc2C2CCCCC2)S1	/	/	/	/	-22%[46 µM]
CC(C)C(NC(=O)CC12CC3CC(CC(C3)C1)C2)C(=O)O (stereo not given)	5%	-16%	-2%	3%	-2%
